This is part of a sample that, as a whole, favours compounds with a hit. Of some 79,000 tested, about 15% had one in any assay. The source made the active and inactive calls. Cut-off read from the data, not from the text of the source: active = growth inhibition above about 70%; inactive = the rest.
Experiment: NCI Yeast Anticancer Drug Screen. Data for the sgs1 mgt1 strain (AID 161);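 note: 0% = growth of cultures given vehicle only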
Conditions: S. cerevisiae sgs1 mgt1 strain, at 50.0 µM, stronger effect = higher value
Outline: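 Inhibition of yeast growth, normalised to vehicle-treated controls, is reported for a strain bearing genetic alterations in DNA damage repair.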

Row | SMILES | growth inhibition
1 | C[N+]1(C)CCOC(O)(c2ccccc2)C1 (stereo not given) | -27.4% (inactive)
2 | O=C(CCc1n[nH]c(=S)o1)Nc1ccccc1 | 30.4% (inactive)
3 | COc1ccc(/C=C\c2cccc(Cl)c2)cc1 | 3.3% (inactive)
4 | N#CSCc1c(Cl)c(Cl)c(CSC#N)c(Cl)c1Cl | 2.15% (inactive)
5 | Nc1ncnc2c1ccn2C1OC2COP(=O)(O)OC2C1O (stereo not given) | -7.1% (inactive)
6 | CCc1ccc(/C(C#N)=C/c2cccc3ccccc23)cc1 | -0.6% (inactive)
7 | CCOC(=O)c1c(O)nc2sc3ccccc3n2c1=O | 6.7% (inactive)
8 | COC(=O)C(CCc1ccc([N+](=O)[O-])cc1)(CCc1ccc([N+](=O)[O-])cc1)C(C)=O | 4.55% (inactive)
9 | O=C(O)C1CSC2(CCCN(Cc3ccccc3)C2)N1 (stereo not given) | -5.85% (inactive)
10 | CC1OC(n2cc(Cl)c(=O)[nH]c2=O)C=C(OC(=O)c2ccccc2)C1=O (stereo not given) | -24.9% (inactive)
11 | O=[N+]([O-])c1ccc(S(=O)(=O)c2ccc(NCN3CCCCC3)cc2)cc1 | 26.9% (inactive)
12 | O=[N+]([O-])C1C2C=CC(C2)[C@H]1c1ccco1 (stereo not given in full) | -24.7% (inactive)
13 | Cc1cc(N(CCC#N)CCC#N)ccc1/C=C1N=C(/C=C\c2ccccc2)N(c2ccc(C(=O)O)cc2)C\1=O | -16.9% (inactive)
14 | COc1cc(OC)c(NC(N)=O)cc1Cl | 3.55% (inactive)
15 | CN(C)CCOc1ccccn1 | -5.35% (inactive)
16 | COC(=O)NN=C1C(C)(C)C(=O)C1(C)C | -25.4% (inactive)
17 | CCC1OC(=O)CC(O)C(C)C(OC2OC(C)CC(N(C)C)C2O)C(CC=O)CC(C)C(=O)/C=C/C2(C)OC2C1C (stereo not given) | -11.3% (inactive)
18 | COc1ccc(S(=O)c2coc3ccccc3c2=O)cc1 (stereo not given) | 28.1% (inactive)
19 | O=C(O)c1cccc(S(=O)(=O)NCCO)c1 | -20.8% (inactive)
20 | CC1C=CCCC1COC(=O)C(=O)OCC1CC=CCC1C (stereo not given) | 28.1% (inactive)

Row | SMILES | growth inhibition
21 | CCCCC(=O)Nc1ccc(Cl)cc1 | 6.5% (inactive)
22 | CC(=O)CC1CCCC1 | 19.9% (inactive)
23 | CCN(c1ccccc1)c1nsc(Cl)n1 | -15.9% (inactive)
24 | c1ccc(CSCCc2ccncc2)cc1 | -21.1% (inactive)
25 | C[n+]1ccsn1 | -4.7% (inactive)
26 | CC(C)CC(C)(CC(C)C)C(=O)O | 7.8% (inactive)
27 | CN(C)c1ccccc1CC(=O)Nc1ccccc1 | -5.85% (inactive)
28 | CC(C)(C)OC(=O)CN1C(=O)CCC1=O | 20.2% (inactive)
29 | CCN(CC)C(=O)C1(C)NS(=O)(=O)c2ccccc2C1=O (stereo not given) | -4.15% (inactive)
30 | CC(=O)CC(C)(C)NNC(N)=S | 14.3% (inactive)
31 | C/C=C/C1N(C)CCCN1C | -7.25% (inactive)
32 | COc1ccc(N2C(=O)C3c4[nH]c5ccccc5c4C4CCCCCCC4C3C2=O)cc1 (stereo not given) | 22.6% (inactive)
33 | CC(C)C1N=C(N)N=C(N)N1c1ccc(Cl)c(Cl)c1 (stereo not given) | 8% (inactive)
34 | CC(NC(=O)c1ccc(C(C[N+](=O)[O-])SCCC(=O)O)cc1)C(=O)O (stereo not given) | 26.2% (inactive)
35 | Ic1ccccn1 | -9.05% (inactive)
36 | COc1cc2nc(C)oc(=O)c2cc1OC | 10.9% (inactive)
37 | N#CC1(C#N)CC1(C#N)C#N | -1.75% (inactive)
38 | Cc1cc(N=Cc2c(CO)cnc(C)c2O)c(N=Cc2c(CO)cnc(C)c2O)cc1C.[Zn] | 5.6% (inactive)
39 | Cn1nc2c(c1-c1cccnc1)CCCc1ccccc1-2 | 13.7% (inactive)
40 | COC(=O)C(C(=O)C(=O)Nc1ccc([N+](=O)[O-])cc1)c1nc2ccc([N+](=O)[O-])cc2[nH]c1=O (stereo not given) | -32.5% (inactive)

Experiment: NCI Yeast Anticancer Drug Screen. Data for the cln2 rad14 strain (AID 165);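 note: 0% = growth equal to vehicle treated cultures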
Conditions: S. cerevisiae cln2 rad14 strain, at 50.0 µM, stronger effect = higher value
Outline: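 Compounds are applied to the cln2 rad14 yeast strain, and growth is then compared with that of vehicle-treated cultures to give inhibition.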

Row | SMILES | growth inhibition
41 | C[N+]1(C)CCOC(O)(c2ccccc2)C1 (stereo not given) | -2.85% (inactive)
42 | O=C(CCc1n[nH]c(=S)o1)Nc1ccccc1 | 15.8% (inactive)
43 | COc1ccc(/C=C\c2cccc(Cl)c2)cc1 | -8.95% (inactive)
44 | N#CSCc1c(Cl)c(Cl)c(CSC#N)c(Cl)c1Cl | -18.9% (inactive)
45 | Nc1ncnc2c1ccn2C1OC2COP(=O)(O)OC2C1O (stereo not given) | 8.45% (inactive)
46 | CCc1ccc(/C(C#N)=C/c2cccc3ccccc23)cc1 | -1.9% (inactive)
47 | CCOC(=O)c1c(O)nc2sc3ccccc3n2c1=O | -1.75% (inactive)
48 | COC(=O)C(CCc1ccc([N+](=O)[O-])cc1)(CCc1ccc([N+](=O)[O-])cc1)C(C)=O | -19.9% (inactive)
49 | O=C(O)C1CSC2(CCCN(Cc3ccccc3)C2)N1 (stereo not given) | -3.7% (inactive)
50 | CC1OC(n2cc(Cl)c(=O)[nH]c2=O)C=C(OC(=O)c2ccccc2)C1=O (stereo not given) | -16.8% (inactive)
51 | O=[N+]([O-])c1ccc(S(=O)(=O)c2ccc(NCN3CCCCC3)cc2)cc1 | -3.95% (inactive)
52 | O=[N+]([O-])C1C2C=CC(C2)[C@H]1c1ccco1 (stereo not given in full) | 20.2% (inactive)
53 | Cc1cc(N(CCC#N)CCC#N)ccc1/C=C1N=C(/C=C\c2ccccc2)N(c2ccc(C(=O)O)cc2)C\1=O | -6.3% (inactive)
54 | COc1cc(OC)c(NC(N)=O)cc1Cl | 9.75% (inactive)
55 | CN(C)CCOc1ccccn1 | 7.75% (inactive)
56 | COC(=O)NN=C1C(C)(C)C(=O)C1(C)C | 6.05% (inactive)
57 | CCC1OC(=O)CC(O)C(C)C(OC2OC(C)CC(N(C)C)C2O)C(CC=O)CC(C)C(=O)/C=C/C2(C)OC2C1C (stereo not given) | -1.55% (inactive)
58 | COc1ccc(S(=O)c2coc3ccccc3c2=O)cc1 (stereo not given) | 14.7% (inactive)
59 | O=C(O)c1cccc(S(=O)(=O)NCCO)c1 | -1.9% (inactive)
60 | CC1C=CCCC1COC(=O)C(=O)OCC1CC=CCC1C (stereo not given) | 9.25% (inactive)

Row | SMILES | growth inhibition
61 | CCCCC(=O)Nc1ccc(Cl)cc1 | 8.2% (inactive)
62 | CC(=O)CC1CCCC1 | 15.9% (inactive)
63 | CCN(c1ccccc1)c1nsc(Cl)n1 | -9.4% (inactive)
64 | c1ccc(CSCCc2ccncc2)cc1 | -3.2% (inactive)
65 | C[n+]1ccsn1 | 37% (inactive)
66 | CC(C)CC(C)(CC(C)C)C(=O)O | -1.5% (inactive)
67 | CN(C)c1ccccc1CC(=O)Nc1ccccc1 | -21.8% (inactive)
68 | CC(C)(C)OC(=O)CN1C(=O)CCC1=O | -26.1% (inactive)
69 | CCN(CC)C(=O)C1(C)NS(=O)(=O)c2ccccc2C1=O (stereo not given) | -31.9% (inactive)
70 | CC(=O)CC(C)(C)NNC(N)=S | -21.6% (inactive)
71 | C/C=C/C1N(C)CCCN1C | 18% (inactive)
72 | COc1ccc(N2C(=O)C3c4[nH]c5ccccc5c4C4CCCCCCC4C3C2=O)cc1 (stereo not given) | -8.9% (inactive)
73 | CC(C)C1N=C(N)N=C(N)N1c1ccc(Cl)c(Cl)c1 (stereo not given) | -16.9% (inactive)
74 | CC(NC(=O)c1ccc(C(C[N+](=O)[O-])SCCC(=O)O)cc1)C(=O)O (stereo not given) | 5.55% (inactive)
75 | Ic1ccccn1 | -29.8% (inactive)
76 | COc1cc2nc(C)oc(=O)c2cc1OC | -28.4% (inactive)
77 | N#CC1(C#N)CC1(C#N)C#N | 27.1% (inactive)
78 | Cc1cc(N=Cc2c(CO)cnc(C)c2O)c(N=Cc2c(CO)cnc(C)c2O)cc1C.[Zn] | -3.15% (inactive)
79 | Cn1nc2c(c1-c1cccnc1)CCCc1ccccc1-2 | -15.4% (inactive)
80 | COC(=O)C(C(=O)C(=O)Nc1ccc([N+](=O)[O-])cc1)c1nc2ccc([N+](=O)[O-])cc2[nH]c1=O (stereo not given) | -41.2% (inactive)
